Results reported in PubChem BioAssay (NCATS).
Results filed as inconclusive are left out. Activity calls are given as the source filed them. The call rests on the fitted dose curve.

assay: Primary qHTS to identify inhibitors of SARS-CoV-2 cell entry (AID 1645846); conditions: SARS-CoV-2 pseudovirus cell entry assay, luminescence; activity change, negative = inhibition: at 57.1 µM (top of the series) unless noted; further: nearly all actives have a fitted effect of over 45% in size
Method in brief: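 Inhibition of spike-mediated entry was scored in human ACE2-transfected Expi293F cells. Particles were MLV-pseudotyped with Wuhan-Hu-1 S carrying a 19-aa C-terminal deletion; signal was luciferase after two days, scaled between spike PP and fusion-protein-free PP.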
Potency means the concentration at half of the fitted maximal effect.

Structure (SMILES) | activity change, negative = inhibition | Potency
COC1=C(OC)C(=O)C(C/C=C(\C)CC/C=C(\C)CC/C=C(\C)CC/C=C(/C)CC/C=C(\C)CC/C=C(\C)CC/C=C(\C)CC/C=C(\C)CC/C=C(\C)CCC=C(C)C)=C(C)C1=O | -14.5% | –
CN(C)C/C=C/C(=O)Nc1ccc(C(=O)Nc2cccc(Nc3ncc(Cl)c(-c4c[nH]c5ccccc45)n3)c2)cc1 | – | 1 µM (active)
COc1nc(OCc2cccc(-c3ccccc3)c2C)ccc1CNCCNC(C)=O | – | 11.2 µM (active)
Fc1cccc(-n2cnc3c(NCc4nc5c(F)c(F)ccc5[nH]4)nc(N4CCOCC4)nc32)c1 | -62.7% | –
CC(C)(CO)n1cc(C(=O)c2cncc(NC(=O)Cc3ccc(Cl)cn3)c2)c2cnc(N)nc21 | – | inactive
CN1CCCN(C(=O)c2cccc(-c3ccc(/C=C4/C(=O)Nc5ccc(Cl)cc54)o3)c2)CC1 | – | 1 µM (active)
NS(=O)(=O)c1ccc(S(=O)(=O)Nc2cccc3c(Cl)c[nH]c23)cc1 | -3.77% | –
CCC[C@H](N[C@H]1CCc2cc(F)cc(F)c2C1)C(=O)Nc1cn(C(C)(C)CNCC(C)(C)C)cn1 | – | 31.6 µM (active)
CC(=O)NCC(=O)N1[C@@H]2CC[C@H]1c1ccc(Nc3ncc(C(F)(F)F)c(NC4CCC4)n3)cc12 | – | 3.16 µM (active)
Cc1c(NC(=O)c2cc(C(N)=O)nc3cc(F)ccc23)c(C(F)(F)F)nn1Cc1ccc(C(C)(C)C)cc1 | -95.1% | –
Cc1ccc([N+](=O)[O-])cc1S(=O)(=O)N(C)/N=C/c1cnc2ccc(Br)cn12 | -94.8% | –
CNCc1ccc(C)c(NC(=O)c2ccc(Nc3nc(-c4ccccc4)c4ccccc4n3)cc2)c1 | – | 14.1 µM (active)
